High-throughput results from PubChem BioAssay.
E coli growth-1 = E. coli growth inhibition, primary screen, OD600; Escherichia coli growth, 23 h; stronger effect = lower value; OD600 absorbance (test concentration not listed); 330,000 compounds, 0.21% hits; AID 1053175, 2014;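 active means OD600 absorbance below the run mean of sample wells minus 3.6 SD, in any replicate, cut at about 0.56 in these data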
Tat export inh = E. coli Tat export inhibitors, primary screen, MC4100, TorA-mCherry reporter, fluorescence, single point; inhibition, % at 10 µM; 340,000 compounds, 0.036% hits;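 active means mean replicate inhibition at least 50% and at least half of replicates individually reaching 50%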;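 further: exported cargo escapes ClpAP degradation while cytoplasmic cargo is degraded and loses fluorescence; 0% = median of neutral control wells and 100% = median of NaSCN control wells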
p-CIP stab down = p/CIP-EGFP fusion destabilizers, primary screen, fluorescence, F442A cells. decrease of EGFP signal, % at 10 µM. 16 h. 290,000 compounds, 0.01% hits. Q05BA5;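 active means EGFP signal decrease of at least 30% at 10 µM or well 3 SD below plate mean, unless failing retest; inactive means the rest, including hits failing retest or dose response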
Target sequence (Q05BA5 1-1403): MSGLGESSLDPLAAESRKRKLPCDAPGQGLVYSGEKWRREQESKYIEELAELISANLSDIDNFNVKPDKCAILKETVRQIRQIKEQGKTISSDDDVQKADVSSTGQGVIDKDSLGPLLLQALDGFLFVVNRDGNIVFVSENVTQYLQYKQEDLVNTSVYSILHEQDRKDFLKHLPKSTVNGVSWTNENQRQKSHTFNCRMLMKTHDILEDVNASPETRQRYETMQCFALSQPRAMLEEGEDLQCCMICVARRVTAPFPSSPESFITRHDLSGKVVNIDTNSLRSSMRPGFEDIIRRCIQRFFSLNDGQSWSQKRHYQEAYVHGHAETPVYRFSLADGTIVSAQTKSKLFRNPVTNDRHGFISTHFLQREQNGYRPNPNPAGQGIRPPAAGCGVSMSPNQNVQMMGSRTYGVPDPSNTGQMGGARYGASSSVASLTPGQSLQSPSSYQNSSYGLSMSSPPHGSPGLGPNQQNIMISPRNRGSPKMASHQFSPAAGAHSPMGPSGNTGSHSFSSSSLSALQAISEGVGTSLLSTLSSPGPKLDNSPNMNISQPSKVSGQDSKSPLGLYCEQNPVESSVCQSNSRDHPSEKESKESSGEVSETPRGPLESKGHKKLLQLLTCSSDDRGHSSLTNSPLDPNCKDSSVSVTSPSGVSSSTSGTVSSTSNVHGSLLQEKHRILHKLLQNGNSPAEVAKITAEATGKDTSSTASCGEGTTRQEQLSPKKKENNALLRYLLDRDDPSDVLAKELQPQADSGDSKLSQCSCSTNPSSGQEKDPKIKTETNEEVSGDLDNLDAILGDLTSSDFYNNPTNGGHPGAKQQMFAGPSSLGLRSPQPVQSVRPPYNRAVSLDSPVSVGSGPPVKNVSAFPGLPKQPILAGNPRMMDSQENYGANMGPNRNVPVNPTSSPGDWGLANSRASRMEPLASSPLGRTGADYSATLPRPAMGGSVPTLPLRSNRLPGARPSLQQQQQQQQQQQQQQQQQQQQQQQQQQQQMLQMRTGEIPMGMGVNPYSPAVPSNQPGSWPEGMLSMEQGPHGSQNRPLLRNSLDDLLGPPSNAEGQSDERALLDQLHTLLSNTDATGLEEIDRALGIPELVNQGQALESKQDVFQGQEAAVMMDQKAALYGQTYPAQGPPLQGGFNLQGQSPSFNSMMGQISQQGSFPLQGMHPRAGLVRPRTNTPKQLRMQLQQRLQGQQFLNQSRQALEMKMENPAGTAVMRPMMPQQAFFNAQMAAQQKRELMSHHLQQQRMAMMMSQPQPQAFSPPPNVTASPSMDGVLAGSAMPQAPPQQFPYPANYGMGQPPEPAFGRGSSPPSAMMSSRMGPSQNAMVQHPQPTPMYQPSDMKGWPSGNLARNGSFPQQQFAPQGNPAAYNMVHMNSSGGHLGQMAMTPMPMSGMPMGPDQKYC
phage Ecoli inh = growth loss of phage-infected E. coli, primary screen, RecBCD inhibitor project, absorbance, with phage, HTS; 360,000 compounds, 0.26% hits; inhibition, % at 11.9 µM; AID 651602, 2012; in the data active means inhibition above about 11%
E coli growth-2 = E. coli V3065 growth inhibition, primary screen, counter-screen for AddAB inhibitor project, absorbance, OD600 | inhibition, % at 11.9 µM | AID 449728, 2010 | 18 h | 330,000 compounds, 0.27% hits;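 active means inhibition above the campaign's mean inhibition across all tested compounds plus 3 SD, cut at about 9.9% in these data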;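 further: uninfected addAB+ strain grown without phage in ampicillin broth; 0% = DMSO wells and 100% = ciprofloxacin 0.95 µg/ml wells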
AddAB inh = growth inhibition of E. coli expressing H. pylori AddAB, primary screen, AddAB inhibitor project, absorbance. 330,000 compounds, 0.29% hits. inhibition, % at 11.9 µM; in the data active means inhibition above about 12%;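 further: 0% = vehicle wells of infected cells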
AddAB confirm = growth loss of phage-infected E. coli expressing H. pylori AddAB, confirmation, AddAB inhibitor project, absorbance, E. coli V3065, T4 phage, triplicate | shares compounds with AddAB inh | OD; T4 phage with gene 2 nonsense mutations | inhibition, % at 11.9 µM | 880 compounds, 64% hits | AID 488942, 2010;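 active means mean inhibition above a set limit taken from the earlier primary screen, cut at about 13% in these data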;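 further: higher means less bacterial growth since AddAB block lets phage replicate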
RecBCD counter = growth loss of RecBCD+ E. coli with mutant T4 phage, counter-screen for AddAB inhibitor project, absorbance, V66 E. coli; shares compounds with AddAB inh; OD growth; inhibition, % at 11.9 µM; 880 compounds, 73% hits; AID 488955, 2010;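 active means mean inhibition above the mean of solvent-only control wells plus 3 SD, cut at about 4% in these data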;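 further: optical density read after an 18 h incubation at 37 °C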
bact viab count = bacterial viability inhibition counter-screen, confirmation, counter-screen for AddAB inhibitor project, absorbance | shares compounds with AddAB inh | absorbance (AddAB counterscreen) | inhibition, % at 11.9 µM | 880 compounds, 35% hits; in the data active means inhibition above about 25%
An asterisk follows results filed as active. Shown are actives, neighbours in structure and some others; about 0.51% of the full set was active somewhere.

How did CN1/C(=C\C=C\C2=[N+](C)c3ccc4ccccc4c3C2(C)C)C(C)(C)c2ccccc21 do in these assays?
p-CIP stab down: 2; E coli growth-2: 51*; AddAB inh: 30*; AddAB confirm: 77*; RecBCD counter: 66*; bact viab count: 78*

What do the screens show for `CC(C)(C)C(=O)N1Cc2cc(N3CCCCC3)ccc2-n2nncc2C1`?
phage Ecoli inh: 3

How did O=C(/C=C/c1ccc(O)c(O)c1)OC1C(O)CC(OC(=O)/C=C/c2ccc(O)c(O)c2)(C(=O)O)CC1O (configuration not stated) do in these assays?
E coli growth-1: 0.68; Tat export inh: 5; p-CIP stab down: -3; phage Ecoli inh: -2; E coli growth-2: 1; AddAB inh: 2

What do the screens show for `COC(=O)C1=C(c2cccc(OCc3ccccc3)c2)CC2CCC1N2C(=O)NCc1cccc(F)c1` (configuration not stated)?
E coli growth-1: 0.75

How did CCOC(=O)[C@]12Cc3ccccc3[C@H]1N(Cc1ccccc1)C(=O)c1cc(F)c(F)cc12 do in these assays?
phage Ecoli inh: 2

What do the screens show for `COC1C(O)C(C)OC(OC2C(Oc3cccc4c(O)c5c(=O)oc6ccc(C)c7c(=O)oc(c34)c5c67)OC(C)C(O)C2O)C1O` (configuration not stated)?
Tat export inh: -7; phage Ecoli inh: 2

Results for C1=C(CCNCc2ccccc2)CCCC1 ?
E coli growth-1: 0.45*; Tat export inh: -5; p-CIP stab down: -9; phage Ecoli inh: 6; E coli growth-2: -1; AddAB inh: 3

What do the screens show for `Cc1ccccc1[N+](=O)[O-]`?
E coli growth-1: 0.68; Tat export inh: 6; phage Ecoli inh: 2; E coli growth-2: -4; AddAB inh: 0

Results for Fc1ccc(CNCCc2ccccc2)cc1 ?
E coli growth-1: 0.68; Tat export inh: -2; p-CIP stab down: 30; phage Ecoli inh: 5; E coli growth-2: 1; AddAB inh: 2

How did Cc1ccc(C[n+]2c(-c3ccc(C)cc3)cc(-c3ccc(C)cc3)cc2-c2ccc(C)cc2)cc1 do in these assays?
E coli growth-1: 0.41*; Tat export inh: -3; E coli growth-2: 25*; AddAB inh: 16*; AddAB confirm: 55*; RecBCD counter: 12*; bact viab count: 13

Results for CN(C)C1C(=O)C(C(N)=O)=C(O)[C@@]2(O)C(=O)C3=C(O)c4c(O)cccc4[C@@](C)(O)C3C(O)C12 (some centres not stated) ?
E coli growth-1: 0.07*

What do the screens show for `Clc1ccc(C(c2ccc(Cl)cc2)n2cc[n+](CC(OCc3ccc(Cl)cc3Cl)c3ccc(Cl)cc3Cl)c2)cc1` (configuration not stated)?
E coli growth-1: 0.094*; Tat export inh: 15; phage Ecoli inh: 7; E coli growth-2: 5; AddAB inh: 0

Results for c1ccc(-c2nc(N3CCOCC3)s[n+]2-c2ccccc2)cc1 ?
E coli growth-1: 0.52*; Tat export inh: -2; p-CIP stab down: -1; phage Ecoli inh: 2; E coli growth-2: 3; AddAB inh: 4

How did CN(C)C1C(=O)C(C(N)=O)=C(O)[C@@]2(O)C(=O)C3=C(O)c4c(O)cccc4[C@@](C)(O)C3CC12 (some centres not stated) do in these assays?
E coli growth-1: 0.065*

What do the screens show for `CNc1cc(Cl)c2nonc2c1[N+](=O)[O-]`?
E coli growth-1: 0.46*; Tat export inh: -37; p-CIP stab down: -26; phage Ecoli inh: 8

What do the screens show for `Cc1cc(N(CCCl)CCCl)ccc1C=NNC(=O)c1ccco1`?
E coli growth-1: 0.7

How did Cc1cc([N+](=O)[O-])c2ccccc2[n+]1[O-] do in these assays?
E coli growth-1: 0.48*; Tat export inh: -17; p-CIP stab down: -12; E coli growth-2: 21*; AddAB inh: 28*; AddAB confirm: 99*; RecBCD counter: 11*; bact viab count: 33*

How did CCC1CN1P(=O)(c1ccccc1)N1CC1CC (configuration not stated) do in these assays?
E coli growth-1: 0.68; Tat export inh: 3; phage Ecoli inh: 4

How did O=S(=O)(c1cc(Cl)cc(Cl)c1)N1Cc2cc(-c3cccc(F)c3)ccc2-n2nncc2C1 do in these assays?
phage Ecoli inh: 3

What do the screens show for `COc1cc2cc(C(=O)N3CC(COS(C)(=O)=O)c4ccc(O)cc43)[nH]c2c(OC)c1OC` (configuration not stated)?
Tat export inh: 58*

What do the screens show for `COC(=O)C1C(O)C(C)C(O)C(C)C=CC=C(C)C(=O)Nc2c(C)c(OC(C)=O)c3c(c2O)C(=O)C(C)=C2OCOC(=C23)C(C)=CC(C)(O)C(O)C(C)C1O` (configuration not stated)?
E coli growth-1: 0.12*

Results for CN(C)c1ccc(C2C3C=CC(C3)C2(C#N)C(=O)O)c(Br)c1 (configuration not stated) ?
E coli growth-1: 0.65; Tat export inh: -8; p-CIP stab down: -3; phage Ecoli inh: 0; E coli growth-2: 4; AddAB inh: 2

How did Oc1c(Br)c(Br)c(Br)c(Br)c1Br do in these assays?
Tat export inh: -2; E coli growth-2: 15*; AddAB inh: 18*; AddAB confirm: 22*; RecBCD counter: 20*; bact viab count: 21

What do the screens show for `CC1CCC2C(C)C(=O)OC3OC4(C)CCC1C32OO4` (configuration not stated)?
E coli growth-1: 0.43*; Tat export inh: -2; p-CIP stab down: -5; phage Ecoli inh: 3; E coli growth-2: 1; AddAB inh: 1

Results for c1ccc(N2[C@@H]3CC[C@H]2c2ccccc2C3)cc1 ?
phage Ecoli inh: 1

How did COC(=O)C1=C(c2ccc(-c3ccccc3)c(F)c2)CC2CCC1N2C(=O)NC1CCCCC1 (configuration not stated) do in these assays?
E coli growth-1: 0.73

How did O=C(NC1CCCCC1)N1Cc2cc(Br)ccc2-n2nncc2C1 do in these assays?
phage Ecoli inh: 3
